Assay results published in PubChem BioAssay AID952 (NMMLSC, 2007).
The campaign covered roughly 190,000 compounds. About 45 (0.02%) were called active. No stated cut-off is given here; in the data, active means inhibition above about 40%. A selection follows.

target: Bcl-2-like protein 2 (Homo sapiens) (UniProt Q92843); assay: Bcl-W/Bim complex disruptors – biochemical, multiplexed, bead-based flow cytometry, primary screen (AID 952); conditions: Bim peptide-Bcl-W binding, at 10 µM, hits give high values;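 further: 0% = bound tracer without compound and 100% = peptide blocker; higher means less fluorescent Bim peptide bound to Bcl-W beads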
Sequence (Q92843 whole entry, looked up): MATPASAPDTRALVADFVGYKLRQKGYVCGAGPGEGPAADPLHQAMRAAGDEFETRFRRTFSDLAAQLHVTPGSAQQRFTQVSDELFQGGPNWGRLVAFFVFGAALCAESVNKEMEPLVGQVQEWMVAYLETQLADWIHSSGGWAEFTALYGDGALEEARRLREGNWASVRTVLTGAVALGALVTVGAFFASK

inhibition, inactive:
Cc1cc(C)c(S(=O)(=O)N2CCOCC2)cc1C 0%
Cc1cccc(C(=O)N2CCc3c([nH]c4ccccc34)C2CC(C)C)n1 (stereo not drawn) 3%
CN(C)S(=O)(=O)c1ccc2oc(SCC(=O)Nc3ccccc3F)nc2c1 0%
O=C(NNC(=O)c1ccccc1[N+](=O)[O-])Nc1ccccc1C(F)(F)F 0%
Cc1cc(C(=O)NNC(=S)Nc2ccccc2C)cs1 0%
COC(=O)c1ccccc1NC(=O)C1CC(=O)N(c2ccc(OC)cc2)C1 (stereo not drawn) 0%
Cc1noc(C)c1S(=O)(=O)N(C)Cc1ccccc1 -1%
CNCC(O)CN1CCN(c2ccccc2OC)CC1 (stereo not drawn) -1%
Cc1ccc(CCCOC(=O)C[N+]2(C)CCCCC2)cc1 0%
CCOC(=O)NN1C(=O)c2ccccc2NC1c1cccc(O)c1 (stereo not drawn) 0%
CCOC(=O)c1c(/N=C/C2C(=O)CC(C)(C)CC2=O)sc(C)c1C 2%
COc1ccc(Cl)cc1C(=O)NNC(=S)NC1CCCC1 1%
Cc1cc(N2CCOCC2)nc(-c2ccc(Br)cc2)n1 -3%
OCC(O)CN(c1ccccc1)c1ccccc1 (stereo not drawn) -1%
O=C(CNC1CCCCC1)NCC1(c2ccccc2)CCCC1 0%
COCCn1c(Cc2cccn2C)nnc1SCC(=O)Nc1nccs1 2%
COc1cc(CNC2CCCC2)c(Br)cc1OCc1ccccc1 -3%
O=C(NCCN1CCOCC1)c1cc(Sc2cccc(Cl)c2)nc2ccccc12 -3%
CCN1CCN(CC(=O)c2cc(OC)c(OC)c(OC)c2)CC1 -1%
O=C(Cc1ccc(F)cc1)N1CCN=C1SCc1cccc([N+](=O)[O-])c1 -1%
CCN(CC)CCNS(=O)(=O)c1ccc(/C=C/C(=O)O)cc1 -2%
C=CCc1ccc(OCC(O)CN2CCN(Cc3ccccc3)CC2)c(OC)c1 (stereo not drawn) -2%
Cn1c(N)c(C(=O)COC(=O)c2cnc(Cl)c(Cl)c2)c(=O)n(C)c1=O 0%
Cc1ccc(NC(=O)CSc2nnc(CNC(=O)c3ccccc3F)o2)cc1 2%
O=[N+]([O-])c1ccc(N2CCNCC2)cc1NCc1cccnc1 0%
CCOC(=O)c1cc(-c2ccc(F)cc2)n(CC(=O)NCc2ccccn2)c1C 0%
CCOC(=O)N1CCN(CCC(=O)Nc2cc(OC)ccc2OC)CC1 1%
C=CCNC(=O)COC(=O)c1ccccc1C(=O)N(C)C1CCCCC1 0%
COc1ccccc1N1CCN(C(=O)C(=O)N/N=C/c2ccccc2F)CC1 -3%
COc1ccc(C(=O)CSc2nc(C)cc(C)n2)cc1[N+](=O)[O-] -1%
CC(C)Oc1ccc(Cc2n[nH]c(=S)n2Cc2ccccc2)cc1Cl -7%
CC1CCCN(CC(O)COCc2ccccc2)C1 (stereo not drawn) 1%
CCCC(NC(=O)c1ccco1)c1nc2ccccc2[nH]1 (stereo not drawn) -5%
C=CCn1c(SCc2cccc(F)c2)nc2cc(C(=O)N3CCC(C(N)=O)CC3)ccc2c1=O -2%
CN(CCOc1ccccc1)Cc1nc2cc(Cl)ccc2c(=O)[nH]1 0%
CC1CC(C)CN(S(=O)(=O)c2ccc(C(=O)NN3CCOCC3)cc2)C1 (stereo not drawn) 1%
COc1ccc2c(c1)C(SCC(=O)NCc1ccccc1)CC(C)(C)O2 (stereo not drawn) -4%
COC(=O)CCNC(=O)c1ccc2[nH]c(C)c(C)c2c1 1%
Cc1ccc(NC(=O)CSc2nnc(COc3ccccc3C)o2)cc1 -1%
COC(=O)CC(=O)N1CCN(c2ccc(Cl)c(Cl)c2)CC1 4%
CSCc1ccc(C(=O)Nc2cc(C)cc(C)c2)cc1 -5%
CCN1CCN(CC(=O)Nc2sc3c(c2C#N)CCC3)CC1 3%
CCOc1cnc(C(=O)NNC(=O)c2ccccc2Br)o1 0%
COc1ccc(-c2csc(NC(=O)COC(=O)c3ccc(Br)o3)n2)cc1 -1%
O=C(CCSc1ccccc1)N1CCN(c2ccccc2F)CC1 -2%
O=C(CCCc1ccccc1)NCc1ccccc1 -1%
COc1cc(/C=C/C2=CC(C)(C)NC(=S)N2)cc(OC)c1OC 0%
CCCCN(CC)C(=O)c1ccccc1Oc1ccccc1 -2%
